Where “and” joins values, the source holds several entries; their conditions need not be identical. Equal values may be shown once. Records with an inconclusive call do not appear. Calls of active or inactive are those of the source. Unless noted, the call rests on the fitted dose curve; in most records, active means well fitted curve in the direction sought with a large enough effect in the repeat runs; inconclusive means weak or mixed curves; inactive means no such curve, though single readings can be large; an effect the other way counts as inactive or inconclusive.
Experiments:
[1] = qHTS assay to identify small molecule antagonists of the thyroid receptor (TR) signaling pathway - cell viability counter screen (AID 743064); further: nearly all actives have a fitted effect of over 50% in size; further: potency means the concentration at half of the fitted maximal effect
Summary of the method: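 In-well cytotoxicity read by CellTiter-Fluor (30 min, 37 C) following 23.5 h exposure of GH3 cells bearing a TRE-luciferase sensor. Compounds were added alongside 1 nM (final) T3 to drive TR transactivation.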

[2] = qHTS assay to identify small molecule antagonists of the thyroid receptor (TR) signaling pathway (AID 743065); further: series mostly up to about 70 µM; nearly all actives have a fitted effect of over 55% in size
Summary of the method: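 Antagonism measured as loss of luciferase signal in GH3 cells stably carrying a TRE-luciferase reporter, co-treated with compound and T3 (1 nM final) for 23.5 h at 37 C. Viability was read in the same well by CellTiter-Fluor.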

[3] = test system: thyroid hormone receptor (rat, GH3 cells); assay: qHTS assay to identify small molecule agonists of the thyroid receptor (TR) signaling pathway (AID 743066; calls by dose curve)
[4] = molecular target: Estrogen receptor (Homo sapiens) (UniProt P03372); assay: qHTS assay to identify small molecule antagonists of the estrogen receptor alpha (ER-alpha) signaling pathway (AID 743069; active means well fitted curve in the direction sought with a large enough effect in the signal ratio in the repeat runs, not every such curve was filed as active; the % refers to the signal ratio)
Summary of the method: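 Antagonist mode: compounds in DMSO were co-added with 17beta-estradiol to ER-alpha-bla HEK293 cells (2% charcoal-stripped serum) and left 18 h at 37C. Reporter inhibition was measured as FRET fluorescence after 2 h LiveBLAzer substrate at room temperature.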

[5] = qHTS assay to identify small molecule antagonists of the estrogen receptor alpha (ER-alpha) signaling pathway - cell viability counter screen (AID 743074; calls by dose curve;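 further: HEK293 cells carrying ER-alpha-UAS-bla reporter stimulated with 17beta-estradiol; nearly all actives have a fitted effect of over 45% in size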)
[6] = molecular target: Estrogen receptor (Homo sapiens) (UniProt P03372); assay: qHTS assay to identify small molecule agonists of the estrogen receptor alpha (ER-alpha) signaling pathway (AID 743075; calls by dose curve;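 further: HEK293 GripTite cells with ER-alpha and UAS-driven beta-lactamase reporter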)
[7] = qHTS assay to identify small molecule antagonists of the estrogen receptor alpha (ER-alpha) signaling pathway using the BG1 cell line (AID 743080; calls by dose curve;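 further: BG1 cells stimulated with 17beta-estradiol alongside compound; series mostly up to about 70 µM; nearly all actives have a fitted effect of over 25% in size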)
Summary of the method: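 BG1-Luc-4E2 cells (endogenous full-length ER-alpha, stable 4×ERE-luciferase) were starved 5 days in phenol-red-free medium with 10% charcoal-stripped FBS, plated 24 h, then given compound plus 17beta-estradiol for 21.5 h at 37 C; ONE-Glo luminescence read after 30 min.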

[8] = qHTS assay to identify small molecule antagonists of the estrogen receptor alpha (ER-alpha) signaling pathway using the BG1 cell line - cell viability counter screen (AID 743081);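 further: compound given together with 17beta-estradiol as the ER stimulus; series mostly up to about 70 µM; nearly all actives have a fitted effect of over 45% in size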
Aromatase (Homo sapiens) = Aromatase (Homo sapiens) (UniProt P11511); assay: qHTS assay to identify aromatase inhibitors (AID 743083); further: nearly all actives have a fitted effect of over 55% in size; further: potency means the concentration at half of the fitted maximal effect
[9] = molecular target: Estrogen receptor (Homo sapiens) (UniProt P03372); assay: qHTS assay to identify small molecule agonists of the estrogen receptor alpha (ER-alpha) signaling pathway using the BG1 cell line (AID 743079); further: nearly all actives have a fitted effect of over 20% in size; further: potency means the concentration at half of the fitted maximal effect

Measured: Potency

Sequence of Estrogen receptor (Homo sapiens) (P03372 whole entry, looked up): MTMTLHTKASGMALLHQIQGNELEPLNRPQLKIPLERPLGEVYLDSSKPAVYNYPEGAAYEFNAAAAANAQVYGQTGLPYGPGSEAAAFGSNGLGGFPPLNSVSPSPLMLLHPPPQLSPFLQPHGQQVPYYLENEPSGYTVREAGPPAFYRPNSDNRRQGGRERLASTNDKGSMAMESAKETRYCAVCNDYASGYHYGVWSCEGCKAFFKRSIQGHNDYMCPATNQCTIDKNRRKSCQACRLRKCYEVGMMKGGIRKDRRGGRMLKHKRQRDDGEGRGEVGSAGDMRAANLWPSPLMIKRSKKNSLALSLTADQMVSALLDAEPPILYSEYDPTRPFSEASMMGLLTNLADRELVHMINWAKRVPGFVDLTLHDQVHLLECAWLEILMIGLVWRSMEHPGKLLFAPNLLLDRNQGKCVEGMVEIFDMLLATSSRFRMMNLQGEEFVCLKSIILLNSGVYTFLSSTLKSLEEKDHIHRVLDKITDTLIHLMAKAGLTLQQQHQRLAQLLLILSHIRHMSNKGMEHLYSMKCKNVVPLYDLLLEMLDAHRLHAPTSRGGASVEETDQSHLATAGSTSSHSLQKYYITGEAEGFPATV
Sequence of Aromatase (Homo sapiens) (P11511 whole entry, looked up): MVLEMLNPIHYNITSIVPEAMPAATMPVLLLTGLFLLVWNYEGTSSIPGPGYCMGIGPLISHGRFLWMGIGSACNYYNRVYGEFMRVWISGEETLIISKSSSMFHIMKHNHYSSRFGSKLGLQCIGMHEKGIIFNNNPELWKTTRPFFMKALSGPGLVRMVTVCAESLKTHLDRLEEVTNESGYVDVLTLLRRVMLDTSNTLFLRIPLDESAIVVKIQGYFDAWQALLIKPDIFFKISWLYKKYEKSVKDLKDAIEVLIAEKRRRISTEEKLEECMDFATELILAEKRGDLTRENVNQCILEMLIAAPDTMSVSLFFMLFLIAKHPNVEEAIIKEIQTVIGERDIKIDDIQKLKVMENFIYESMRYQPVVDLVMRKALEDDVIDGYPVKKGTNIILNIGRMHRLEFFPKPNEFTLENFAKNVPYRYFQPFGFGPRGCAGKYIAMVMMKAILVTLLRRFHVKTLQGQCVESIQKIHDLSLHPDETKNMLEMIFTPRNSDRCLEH

C[C@@H](O)[C@H]1C(=O)N2C(C(=O)O)=C(S[C@@H]3CN[C@H](CNS(N)(=O)=O)C3)[C@H](C)[C@H]12
inactive: [1] | [2] | [3] | [4] | [5] | [6] | [7] | [8] | Aromatase (Homo sapiens)

CCCCCO
inactive: [1] | [2] | [3] | [4] | [5] | [6] | [9] | [7] | Aromatase (Homo sapiens)

COc1ccc(C(=O)c2ccc(C)cc2)c(O)c1
inactive: [1] | [2] | [3] | [4] | [5] | [6] | [8] | Aromatase (Homo sapiens)
active: [9] 13.3 µM and 12.3 µM

O=C(OCCCCCOC(=O)c1ccccc1)c1ccccc1
inactive: [1] | [2] | [3] | [4] | [5] | [6] | [8] | Aromatase (Homo sapiens)

COC(=O)/C=C/C(C)=C\C=C\C(C)=C\C=C\C=C(C)\C=C\C=C(C)\C=C\C(=O)O
inactive: [1] | [2] | [3] | [4] | [5] | [6] | [8] | Aromatase (Homo sapiens)

CCCCOc1ccc(N)cc1
inactive: [1] | [2] | [3] | [4] | [5] | [6] | [8] | Aromatase (Homo sapiens)

Nc1ccc(-c2ccc(F)cc2)cc1
active: [9] 54.5 µM
inactive: [1] | [2] | [3] | [5] | [6] | [8] | Aromatase (Homo sapiens)

O=C(O)c1ccc2c(c1)nc(C(=O)NC1CCN(C3CC3)CC1)n2Cc1cc(-c2ccc(Cl)s2)on1
inactive: [1] | [2] | [3] | [5] | [6] | [9] | [7] | [8] | Aromatase (Homo sapiens)

O=Cc1ccc([N+](=O)[O-])cc1
active: [9] 30.8 µM
inactive: [1] | [2] | [3] | [4] | [5] | [6] | [7] | [8] | Aromatase (Homo sapiens)

CCC(C)C1N=C(C)C(C)S1 (stereo not drawn)
inactive: [1] | [2] | [3] | [5] | [8]

CCOc1cc(OCC)c(C(C)=O)cc1OCC
active: [1] 19 µM | Aromatase (Homo sapiens) 26.8 µM
inactive: [2] | [3] | [5] | [6] | [7]

O=C1c2ccccc2C(=O)C1c1ccc2ccccc2n1
inactive: [1] | [2] | [3] | [4] | [5] | [6] | Aromatase (Homo sapiens)

CCC[Si](OC)(OC)OC
inactive: [1] | [2] | [3] | [4] | [5] | [6] | [9] | [7] | [8] | Aromatase (Homo sapiens)

NC(=O)c1ccccc1C(N)=O
inactive: [1] | [2] | [3] | [4] | [5] | [6] | [9] | [7] | [8] | Aromatase (Homo sapiens)

O=C(c1ccc(Cl)cc1)c1ccc(Cl)cc1
inactive: [1] | [2] | [3] | [4] | [5] | [6] | [9] | [7] | [8] | Aromatase (Homo sapiens)

Nc1cccc2c(=O)[nH][nH]c(=O)c12
inactive: [1] | [2] | [3] | [5] | [6] | [9] | [7] | [8] | Aromatase (Homo sapiens)

CC(C)Oc1ccccc1O
inactive: [1] | [2] | [3] | [4] | [5] | [6] | [9] | [7] | [8] | Aromatase (Homo sapiens)

Cc1ccc(NC=O)c(C)c1
inactive: [1] | [2] | [3] | [4] | [5] | [6] | [9] | [7] | [8] | Aromatase (Homo sapiens)

O=C(O)c1ccc2cc(O)ccc2c1
inactive: [1] | [2] | [3] | [4] | [5] | [6] | [7] | [8] | Aromatase (Homo sapiens)

FC(F)(Cl)C(F)(Cl)Cl
inactive: [1] | [2] | [3] | [4] | [6] | [9] | [7] | [8] | Aromatase (Homo sapiens)

CC1(C)[C@@H]2CC[C@]3(C2)[C@@H]1C(=O)CCC3(C)C
inactive: [1] | [2] | [3] | [4] | [6] | [9] | [7] | [8]

CC(=O)c1cccnc1
inactive: [1] | [2] | [3] | [4] | [5] | [6] | [9] | [7] | [8] | Aromatase (Homo sapiens)

Cc1nc(C)c(C)nc1C
inactive: [1] | [2] | [3] | [4] | [5] | [6] | [9] | [7] | [8] | Aromatase (Homo sapiens)

Cc1cc(N)n(-c2ccccc2)n1
inactive: [1] | [2] | [3] | [4] | [5] | [6] | [8] | Aromatase (Homo sapiens)

CC(C)(C)N
inactive: [1] | [2] | [3] | [4] | [5] | [6] | [9] | [7] | [8] | Aromatase (Homo sapiens)

CCOc1ccc(NC(C)=O)cc1N
inactive: [1] | [2] | [3] | [4] | [5] | [6] | [8] | Aromatase (Homo sapiens)
